Experimental data taken from the supplement of paper PMC13380429.
Values without a mark were called inactive.

Tested on: Vero E6 infected with SARS-CoV-2
Assay: inhibition of SARS-CoV-2 cytopathic effect; higher = more antiviral protection, active = above 15
Details: 48 h

SMILES	inhibition of SARS-CoV-2 cytopathic effect (1 nM) [%]	inhibition of SARS-CoV-2 cytopathic effect (8.33 nM) [%]	inhibition of SARS-CoV-2 cytopathic effect (100 nM) [%]	inhibition of SARS-CoV-2 cytopathic effect (833.33 nM) [%]	inhibition of SARS-CoV-2 cytopathic effect (10000 nM)
CCOC(=O)c1ccc(OCCC2CCN(c3ccc(C)nn3)CC2)cc1 [pirodavir]	2.32	1.72	0.34	1.49	-2.18%
CC(C)[C@H](NS(=O)(=O)c1ccc(-c2ccc(Br)cc2)cc1)C(=O)O	0.82	0.67	-0.06	0.69	1.89%
CS(=O)(=O)Nc1ccc(Cc2noc(-c3ccc4[nH]cc(CCN)c4c3)n2)cc1	-2.75	-0.95	-2.42	-1.18	-1.18%
Cc1ccccc1N1CCN(CCc2nnc3n2CCCC3)CC1 [dapiprazole]	-2.9	-2.22	0.65	-0.37	0.44%
COc1cc2c(CCNC(C)=O)c[nH]c2cc1Cl [6-chloromelatonin]	0.92	0.78	-1.78	4.57	-13.2%
CC(C)OC(=O)C(C)(C)Oc1ccc(C(=O)c2ccc(Cl)cc2)cc1 [fenofibrate]	4.02	5.16	3.28	-0.31	0.82%
COc1cc(O)c2c(c1)C(=O)c1cc(C)cc(O)c1C2=O [rheochrysidin]	1.91	1.62	1.33	-0.52	-0.59%
CCCN(CCC)C(=O)Cc1c(-c2ccc(Cl)cc2)nc2ccc(Cl)cn12 [alpidem]	-5.3	-6.64	-7.76	-6.87	-3.74%
C=CCNc1c(O)cc2c(O)c1C[C@@H](C)C[C@H](OC)[C@H](O)[C@@H](C)/C=C(\C)[C@H](OC(N)=O)[C@@H](OC)/C=C\C=C(/C)C(=O)N2 [retaspimycin]	2.45	0.93	6.54	5.56	8.73%
O=C(O)CC(S)C(=O)O (stereo not given) [mercaptosuccinic-acid]	0.69	3.36	4.14	3.72	-0.09%
CNCC[C@H](Oc1cccc2ccccc12)c1cccs1 [duloxetine]	-2.53	-0.71	0.92	-2.04	-6.87%
O=C1NC(c2ccccc2)(c2ccccc2)C(=O)N1COP(=O)(O)O [fosphenytoin]	2.33	4.09	13.5	1.24	-0.44%
Cc1cc2c(C(C)C)c(O)c(O)c(C=O)c2c(O)c1-c1c(C)cc2c(C(C)C)c(O)c(O)c(C=O)c2c1O [gossypol]	-0.82	-3.04	-0.64	-2.5	-6.17%
CO[C@H](C(=O)[C@@H](O)[C@@H](C)O)[C@@H]1Cc2cc3cc(O[C@H]4C[C@@H](O[C@H]5C[C@@H](O)[C@H](O)[C@@H](C)O5)[C@@H](O)[C@@H](C)O4)c(C)c(O)c3c(O)c2C(=O)[C@H]1O[C@H]1C[C@@H](O[C@H]2C[C@@H](O[C@H]3C[C@](C)(O)[C@H](O)[C@@H](C)O3)[C@H](O)[C@@H](C)O2)[C@H](O)[C@@H](C)O1 [plicamycin]	2.66	3.18	3.85	-3.43	-7.42%
CCC1(c2c[nH]cn2)Cc2ccccc2C1 [atipamezole]	0.76	2.54	0.58	2.4	1.28%
CNC(=O)N(C)N=O [nitrosodimethylurea]	-0.7	-0.84	-4.76	1.42	-2.36%
Cc1[nH]c2ccccc2c1CCNC(=O)c1cccs1	-3.95	-2.61	-2.69	1.32	16% (active)
O=[N+]([O-])c1cc(Cl)ccc1S(=O)(=O)N1CCN(Cc2ccccc2)CC1	2.15	2.13	-0.96	3.68	-1.65%
O=C(O)c1c(Cl)c(Cl)c(Cl)c(Cl)c1-c1c2cc(I)c(=O)c(I)c-2oc2c(I)c(O)c(I)cc12 [rose-bengal]	-2.56	-2.17	1.8	-2.12	-13.9%
CNC(=O)c1cc(COc2nnc(Nc3ccc(Cl)cc3)c3ccoc23)ccn1 [telatinib]	0.06	2.23	-1.3	0.04	0.53%
NCc1c[nH]c(=S)n1[C@H]1CCc2c(F)cc(F)cc2C1 [nepicastat]	-0.64	1.63	2.16	0.6	-0.04%
CCCN(CCC)C(=O)C1=Cc2ccc(-c3ccc(C(=O)N4CCCC4)cc3)cc2N=C(N)C1 [motolimod]	0.77	0.05	1.88	1.37	-1.01%
COc1ccc([C@@H]2CC(=O)c3c(O)cc(O[C@@H]4O[C@H](CO[C@@H]5O[C@@H](C)[C@H](O)[C@@H](O)[C@H]5O)[C@@H](O)[C@H](O)[C@H]4O)cc3O2)cc1O [hesperidin]	1.23	2.76	0.86	0.15	1.25%
COc1cc2c(cc1O)CC[C@@H]1[C@@H]2CC[C@]2(C)[C@@H](O)CC[C@@H]12 [2-methoxyestradiol]	-3.17	0.66	-1.13	-1.83	-4.59%
